Assay results from PubChem BioAssay (NCI).
This is part of a sample that, as a whole, favours compounds with a hit. Of some 79,000 tested, about 15% had one in any assay. The source made the active and inactive calls. No stated cut-off is given here; in the data, active means growth inhibition above about 70%; inactive means the rest.

Assay: NCI Yeast Anticancer Drug Screen. Data for the rad50 strain (AID 155);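 further: 0% = growth of vehicle-only cultures of the same strain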
Details: S. cerevisiae rad50 strain growth inhibition; at 50.0 µM; stronger effect = higher value
In short: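 Cells are treated with compound, grown, and their growth is then scored against vehicle-only cultures of the same repair-deficient yeast strain.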

| SMILES | growth inhibition |
| --- | --- |
| CCOC(=O)CN(C)C#N | -16.9% (inactive) |
| O=CNC1(c2ccccc2)CCCCC1 | 2% (inactive) |
| Cc1nn(C(=O)c2ccncc2)c2c1C(c1ccccc1[N+](=O)[O-])SC(N)=N2 (stereo not given) | 21.4% (inactive) |
| NC(=O)c1[nH]nc(C2OC(CO)C(O)C2O)c1O (stereo not given) | 8% (inactive) |
| CC(C)c1ccc2c(c1)CCC1C(C)(C)[C@@H](O)CC[C@]21C (stereo not given in full) | -15.3% (inactive) |
| NC(=O)c1ccc[n+](-c2ccc([N+](=O)[O-])cc2[N+](=O)[O-])c1 | 79.3% (active) |
| CCSC(=S)S(=O)(=O)c1ccc(C)cc1 | 90.4% (active) |
| NC(=O)c1ccc2c(c1)-c1nc-2nc2[n-]c(nc3nc(nc4[n-]c(n1)c1ccc(C(N)=O)cc41)-c1ccc(C(N)=O)cc1-3)c1ccc(C(N)=O)cc21.[Co+2] | -7.55% (inactive) |
| Cc1cc(O)c2c(c1)C(=O)c1c(-c3ccc(O)c4c3C(=O)c3c(O)c(C)cc(O)c3C4=O)ccc(O)c1C2=O | -30.7% (inactive) |
| CNC(=O)OCc1c(COC(=O)NC)c(C)n(-c2ccccc2)c1C | 7.75% (inactive) |
| CCOC(=O)Nc1cc(Cl)c2nnn(C(=O)OCC)c2n1 | 95.8% (active) |
| C=C1N(c2cc(OC)c(OC)c(OC)c2)C(=O)OC12CCCCC2 | -4.05% (inactive) |
| CCOC(=O)C(C(=O)OCC)C(=O)C(C)(C)C | 25.8% (inactive) |
| CN(C)c1ccc(/C=N\NC(=S)NCCCN2CCN(CCCNC(=S)N/N=C/c3ccc(N(C)C)cc3)CC2)cc1 | 36.1% (inactive) |
| Cc1c(Cl)ccc([N+](=O)[O-])c1Cl | 10.7% (inactive) |
| CS(=O)(=O)OCCCCOS(=O)(=O)CF | -36.9% (inactive) |
| O.O.[Cl][Pt+2][Cl].[NH-]CC1(C[NH-])CCCCC1 | 10.4% (inactive) |
| COc1ccc2c(c1)CCN1CCc3ccccc3CC21 (stereo not given) | 30.6% (inactive) |
| CC12CCC[C@@](C)(C(=O)OC3OC(CO)C(O)C(O)C3O)[C@H]1CCC13CC4CC(OC4(CO)[C@H]1O)[C@@H]23 (stereo not given in full) | -8.45% (inactive) |
| O=C1CN(c2cccc(C(F)(F)F)c2)C(=O)CN1CCN1CC(=O)N(c2cccc(C(F)(F)F)c2)CC1=O | -30.6% (inactive) |

| SMILES | growth inhibition |
| --- | --- |
| CN(c1ccc(Br)cc1)c1nc(N)nc(N)c1N=O | 16.4% (inactive) |
| CCOC(=O)C(NC(=O)OC(C)(C)C)C(=O)OCC | -43.2% (inactive) |
| NC(=S)N/N=C/c1ccccc1S(=O)(=O)O | 1.9% (inactive) |
| CNC(=O)c1ccccc1S(=O)Cc1ccc(Br)cc1 (stereo not given) | -19.1% (inactive) |
| OCC1OC(n2cnc3c(NCc4ccccc4)ncnc32)C(O)C1O (stereo not given) | -14.3% (inactive) |
| Cn1c(-c2ccc(/C=N/N=C(N)N)cc2)c[n+]2ccccc12 | 8.85% (inactive) |
| O=C(Cc1ccccc1)NC(=O)Nc1ccccc1 | -7.5% (inactive) |
| O=c1[nH]c2c(Br)cccc2c2ccccc12 | 43.1% (inactive) |
| Cc1c(Cl)cccc1NC(=O)Sc1ccc(C(C)(C)C)cc1 | 21.1% (inactive) |
| O=C1c2ccccc2C(=O)c2c1nnn2-c1ccccc1 | 41.7% (inactive) |
| COC(=O)c1cc(C)c2c3ccccc3n(C)c2c1C(=O)OC | 19.6% (inactive) |
| Oc1cccc(CCc2ccccn2)c1 | -2.45% (inactive) |
| O=C(c1ccccc1)c1cc[n+]([O-])cc1 | -5.6% (inactive) |
| C#CCn1cnc2c1c(=O)n(C)c(=O)n2C | 10.2% (inactive) |
| O=C(O)C(O)C(O)C(O)C(O)C(O)CO.[NH-]C1CCCCC1[NH-].[Pt+2] (stereo not given) | -18.3% (inactive) |
| CC(=O)/C=C1\N(C)c2ccccc2C1(C)C | 2.1% (inactive) |
| COC(=O)c1c2cccccc-2c(C(=O)OC)c1N | 15% (inactive) |
| CC[N+](C)(CC)c1cccc(OC(=O)N2CCCCC2)c1 | 7.8% (inactive) |
| Cc1cc2c(=O)c(C(=O)O)c[nH]c2cc1-n1cccc1 | 41.8% (inactive) |
| O=C1c2ccccc2C(=O)N1C/C(Cl)=C/Cl | -21.9% (inactive) |

Assay: NCI Yeast Anticancer Drug Screen. Data for the mec2-1 strain (AID 157)
Details: S. cerevisiae mec2-1 strain, at 50.0 µM, stronger effect = higher value
In short: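 Mutant yeast (mec2-1) grown with compound; growth inhibition relative to vehicle control reported.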

| SMILES | growth inhibition |
| --- | --- |
| CCOC(=O)CN(C)C#N | -33.3% (inactive) |
| O=CNC1(c2ccccc2)CCCCC1 | -37% (inactive) |
| Cc1nn(C(=O)c2ccncc2)c2c1C(c1ccccc1[N+](=O)[O-])SC(N)=N2 (stereo not given) | 6.15% (inactive) |
| NC(=O)c1[nH]nc(C2OC(CO)C(O)C2O)c1O (stereo not given) | -27.2% (inactive) |
| CC(C)c1ccc2c(c1)CCC1C(C)(C)[C@@H](O)CC[C@]21C (stereo not given in full) | -40.1% (inactive) |
| NC(=O)c1ccc[n+](-c2ccc([N+](=O)[O-])cc2[N+](=O)[O-])c1 | 54.6% (inactive) |
| CCSC(=S)S(=O)(=O)c1ccc(C)cc1 | 93.1% (active) |
| NC(=O)c1ccc2c(c1)-c1nc-2nc2[n-]c(nc3nc(nc4[n-]c(n1)c1ccc(C(N)=O)cc41)-c1ccc(C(N)=O)cc1-3)c1ccc(C(N)=O)cc21.[Co+2] | 4.65% (inactive) |
| Cc1cc(O)c2c(c1)C(=O)c1c(-c3ccc(O)c4c3C(=O)c3c(O)c(C)cc(O)c3C4=O)ccc(O)c1C2=O | -19.8% (inactive) |
| CNC(=O)OCc1c(COC(=O)NC)c(C)n(-c2ccccc2)c1C | -14.1% (inactive) |
| CCOC(=O)Nc1cc(Cl)c2nnn(C(=O)OCC)c2n1 | 98.2% (active) |
| C=C1N(c2cc(OC)c(OC)c(OC)c2)C(=O)OC12CCCCC2 | 5.4% (inactive) |
| CCOC(=O)C(C(=O)OCC)C(=O)C(C)(C)C | 0.3% (inactive) |
| CN(C)c1ccc(/C=N\NC(=S)NCCCN2CCN(CCCNC(=S)N/N=C/c3ccc(N(C)C)cc3)CC2)cc1 | 9.4% (inactive) |
| Cc1c(Cl)ccc([N+](=O)[O-])c1Cl | -6.85% (inactive) |
| CS(=O)(=O)OCCCCOS(=O)(=O)CF | -35% (inactive) |
| O.O.[Cl][Pt+2][Cl].[NH-]CC1(C[NH-])CCCCC1 | 5.7% (inactive) |
| COc1ccc2c(c1)CCN1CCc3ccccc3CC21 (stereo not given) | 43.4% (inactive) |
| CC12CCC[C@@](C)(C(=O)OC3OC(CO)C(O)C(O)C3O)[C@H]1CCC13CC4CC(OC4(CO)[C@H]1O)[C@@H]23 (stereo not given in full) | -26.1% (inactive) |
| O=C1CN(c2cccc(C(F)(F)F)c2)C(=O)CN1CCN1CC(=O)N(c2cccc(C(F)(F)F)c2)CC1=O | -6.4% (inactive) |

| SMILES | growth inhibition |
| --- | --- |
| CN(c1ccc(Br)cc1)c1nc(N)nc(N)c1N=O | -10.6% (inactive) |
| CCOC(=O)C(NC(=O)OC(C)(C)C)C(=O)OCC | -90.8% (inactive) |
| NC(=S)N/N=C/c1ccccc1S(=O)(=O)O | -12.8% (inactive) |
| CNC(=O)c1ccccc1S(=O)Cc1ccc(Br)cc1 (stereo not given) | -30.2% (inactive) |
| OCC1OC(n2cnc3c(NCc4ccccc4)ncnc32)C(O)C1O (stereo not given) | -2.5% (inactive) |
| Cn1c(-c2ccc(/C=N/N=C(N)N)cc2)c[n+]2ccccc12 | 4.3% (inactive) |
| O=C(Cc1ccccc1)NC(=O)Nc1ccccc1 | -10.2% (inactive) |
| O=c1[nH]c2c(Br)cccc2c2ccccc12 | 3.85% (inactive) |
| Cc1c(Cl)cccc1NC(=O)Sc1ccc(C(C)(C)C)cc1 | 11.4% (inactive) |
| O=C1c2ccccc2C(=O)c2c1nnn2-c1ccccc1 | 5.95% (inactive) |
| COC(=O)c1cc(C)c2c3ccccc3n(C)c2c1C(=O)OC | -0.4% (inactive) |
| Oc1cccc(CCc2ccccn2)c1 | 0.85% (inactive) |
| O=C(c1ccccc1)c1cc[n+]([O-])cc1 | -11.8% (inactive) |
| C#CCn1cnc2c1c(=O)n(C)c(=O)n2C | -12.7% (inactive) |
| O=C(O)C(O)C(O)C(O)C(O)C(O)CO.[NH-]C1CCCCC1[NH-].[Pt+2] (stereo not given) | 4.4% (inactive) |
| CC(=O)/C=C1\N(C)c2ccccc2C1(C)C | -12.3% (inactive) |
| COC(=O)c1c2cccccc-2c(C(=O)OC)c1N | 17.9% (inactive) |
| CC[N+](C)(CC)c1cccc(OC(=O)N2CCCCC2)c1 | 3.45% (inactive) |
| Cc1cc2c(=O)c(C(=O)O)c[nH]c2cc1-n1cccc1 | 23.6% (inactive) |
| O=C1c2ccccc2C(=O)N1C/C(Cl)=C/Cl | -6.5% (inactive) |
